Laboratory results published in PubChem BioAssay (EPA / NIEHS).
Activity calls are given as the source filed them. The calls were made as follows: active = hit-call score of the fitted dose curve at least 0.9, where 1 is the maximum; inactive = score below 0.9.

Columns and labels:
[1] = read-out: Plasminogen activator inhibitor-1 (PAI1), SERPINE1 (gene 5054); assay: BSK_hDFCGF_PAI1: BioMAP Diversity Plus: hDFCGF Assay for Plasminogen activator inhibitor-1 (PAI1) Biomarker Activity (AID 2283066); details: primary human foreskin fibroblasts; actives raise or lower the signal
Procedure, shortened: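 Human foreskin fibroblasts in the hDFCGF system were dosed with compound for 24 h; PAI-1 was quantified by ELISA. Bidirectional curve fitting used DMSO as negative control and baseline.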

[2] = read-out: Intercellular Adhesion Molecule 1 (ICAM1), ICAM1 (gene 3383); assay: BSK_KF3CT_ICAM1: BioMAP Diversity Plus: KF3CT Assay for Intercellular Adhesion Molecule 1 (ICAM1) Biomarker Activity (AID 2283067); details: primary human keratinocytes with fibroblasts; actives raise or lower the signal
Procedure, shortened: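 Bidirectional curve fitting against a DMSO baseline was applied to ICAM-1 ELISA signal from primary human skin co-cultures harvested 24 h after treatment, with SRB staining of parallel wells for overt cytotoxicity.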

[3] = BSK_KF3CT_SRB: Viability Assessment in the BioMAP Diversity Plus: KF3CT Assay (AID 2283069); details: primary human keratinocytes with fibroblasts;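 also: total protein by sulforhodamine B staining as a cytotoxicity measure; read 24 h after compound addition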
Procedure, shortened: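 Human primary keratinocyte plus foreskin fibroblast co-culture exposed to chemicals for 24 h. Total protein measured by 0.1% sulforhodamine B staining after 10% TCA fixation, read at 560 nm; bidirectional fitting versus DMSO baseline.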

[4] = read-out: Interleukin-1 alpha (IL1a), IL1A (gene 3552); assay: BSK_KF3CT_IL1a: BioMAP Diversity Plus: KF3CT Assay for Interleukin-1 alpha (IL1a) Biomarker Activity (AID 2283070); details: primary human keratinocytes with fibroblasts; actives raise or lower the signal
Procedure, shortened: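 Human keratinocyte plus foreskin fibroblast primary co-culture, sampled 24 h after chemical dosing. IL-1a measured by ELISA; responses fitted bidirectionally against DMSO baseline (negative control), so gain or loss of signal both count.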

[5] = read-out: TIMP metallopeptidase inhibitor 2 (TIMP2), TIMP2 (gene 7077); assay: BSK_KF3CT_TIMP2: BioMAP Diversity Plus: KF3CT Assay for TIMP metallopeptidase inhibitor 2 (TIMP2) Biomarker Activity (AID 2283071); details: primary human keratinocytes with fibroblasts; actives raise or lower the signal
Procedure, shortened: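 Human primary keratinocyte/foreskin fibroblast co-culture dosed with chemical and sampled at 24 h. TIMP-2 levels quantified by ELISA; bidirectional fitting against DMSO negative control as baseline.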

[6] = read-out: Transforming growth factor beta 1 (TGFb1), TGFB1 (gene 7040); assay: BSK_KF3CT_TGFb1: BioMAP Diversity Plus: KF3CT Assay for Transforming growth factor beta 1 (TGFb1) Biomarker Activity (AID 2283072); details: primary human keratinocytes with fibroblasts; actives raise or lower the signal
Procedure, shortened: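 Human keratinocyte plus foreskin fibroblast primary co-culture, dosed with chemical for 24 h. TGF-b1 quantified by ELISA. Activity fitted bidirectionally against DMSO negative control as baseline.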

[7] = read-out: Matrix Metallopeptidase 9 (MMP9), MMP9 (gene 4318); assay: BSK_KF3CT_MMP9: BioMAP Diversity Plus: KF3CT Assay for Matrix Metallopeptidase 9 (MMP9) Biomarker Activity (AID 2283074); details: primary human keratinocytes with fibroblasts; actives raise or lower the signal;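 as to AC50: MMP9 protein level quantified by ELISA in the co-culture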
Procedure, shortened: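 Keratinocyte plus foreskin fibroblast human primary skin co-culture was dosed with chemical and MMP-9 was quantified by ELISA 24 h later. Bidirectional curve fitting used DMSO as negative control and activity baseline.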

[8] = read-out: urokinase plasminogen activator (uPA), PLAU (gene 5328); assay: BSK_KF3CT_uPA: BioMAP Diversity Plus: KF3CT Assay for urokinase plasminogen activator (uPA) Biomarker Activity (AID 2283075); details: primary human keratinocytes with fibroblasts; actives raise or lower the signal
Procedure, shortened: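 Human keratinocyte plus foreskin fibroblast primary co-culture exposed to chemical for 24 h. uPA levels were quantified by ELISA, and activity was fitted bidirectionally against a DMSO negative-control baseline.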

CD40, CD40 (gene 958) = assay: BSK_LPS_CD40: BioMAP Diversity Plus: LPS Assay for CD40 Biomarker Activity (AID 2283076); details: primary human HUVEC with PBMC; actives raise or lower the signal
Procedure, shortened: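 Using a multiplexed primary human co-culture (umbilical vein endothelium plus PBMC), CD40 was read by ELISA 24 h after dosing, with cytotoxicity tracked by sulforhodamine B staining of parallel cultures and activity fitted bidirectionally versus DMSO.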

[9] = read-out: E-selectin (Homo sapiens) (UniProt P16581); assay: BSK_LPS_Eselectin: BioMAP Diversity Plus: LPS Assay for Eselectin Biomarker Activity (AID 2283077); details: primary human HUVEC with PBMC; actives raise or lower the signal
Procedure, shortened: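 Dose chemical onto LPS-driven HUVEC/PBMC co-culture; after 24 h, run ELISA for E-selectin; fit up- and down-going responses relative to DMSO control.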

[10] = read-out: Interleukin-8 (IL8), CXCL8 (gene 3576); assay: BSK_LPS_IL8: BioMAP Diversity Plus: LPS Assay for Interleukin-8 (IL8) Biomarker Activity (AID 2283078); details: primary human HUVEC with PBMC; actives raise or lower the signal
Procedure, shortened: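 In this LPS system, chemical-treated human umbilical vein endothelium/PBMC co-cultures were harvested at 24 h for IL-8 ELISA.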

[11] = BSK_LPS_SRB: Viability Assessment in the BioMAP Diversity Plus: LPS Assay (AID 2283079); details: primary human HUVEC with PBMC;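 also: total protein by sulforhodamine B absorbance as a cytotoxicity measure; measured one day after compound addition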
Procedure, shortened: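 Cytotoxicity endpoint in human endothelial–PBMC co-culture: 24 h exposure, then SRB (0.1%) staining, 560 nm read.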

[12] = read-out: Interleukin-1 alpha (IL1a), IL1A (gene 3552); assay: BSK_LPS_IL1a: BioMAP Diversity Plus: LPS Assay for Interleukin-1 alpha (IL1a) Biomarker Activity (AID 2283080); details: primary human HUVEC with PBMC; actives raise or lower the signal
Procedure, shortened: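 Primary human HUVEC and PBMC co-culture stimulated with LPS is dosed and harvested at 24 h. Both increases and decreases in ELISA-measured IL-1a are scored relative to DMSO.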

[13] = read-out: Monocyte Chemoattractant Protein-1 (MCP1), CCL2 (gene 6347); assay: BSK_LPS_MCP1: BioMAP Diversity Plus: LPS Assay for Monocyte Chemoattractant Protein-1 (MCP1) Biomarker Activity (AID 2283081); details: primary human HUVEC with PBMC; actives raise or lower the signal;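 as to AC50: secreted MCP-1 protein quantified by ELISA in culture supernatant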
Procedure, shortened: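 Values derive from bidirectional fitting against DMSO of ELISA-measured MCP-1 in a human primary endothelial and mononuclear cell co-culture, 24 h after chemical addition under LPS activation.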

[14] = BSK_LPS_PGE2: BioMAP Diversity Plus: LPS Assay for Prostaglandin E2 (PGE2) Biomarker Activity (AID 2283082); details: primary human HUVEC with PBMC; actives raise or lower the signal;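 as to AC50: secreted prostaglandin E2 measured by ELISA in LPS-stimulated co-culture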
Procedure, shortened: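 HUVEC plus PBMC co-culture stimulated with LPS; secreted PGE2 quantified by ELISA 24 h after chemical dosing. Activity fitted bidirectionally against DMSO as negative control and baseline; parallel SRB total-protein staining served as cytotoxicity check.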

[15] = read-out: Macrophage colony-stimulating factor (MCSF), CSF1 (gene 1435); assay: BSK_LPS_MCSF: BioMAP Diversity Plus: LPS Assay for Macrophage colony-stimulating factor (MCSF) Biomarker Activity (AID 2283083); details: primary human HUVEC with PBMC; actives raise or lower the signal
Procedure, shortened: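 Bidirectional fit versus DMSO of ELISA-measured M-CSF in co-cultured human umbilical vein endothelial cells and PBMC, sampled 24 h after dosing.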

[16] = read-out: Tissue Factor, F3 (gene 2152); assay: BSK_LPS_TissueFactor: BioMAP Diversity Plus: LPS Assay for Tissue Factor Biomarker Activity (AID 2283084); details: primary human HUVEC with PBMC; actives raise or lower the signal
Procedure, shortened: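 Read-out: CD142 ELISA, 24 h. System: LPS-driven human endothelial/PBMC co-culture. Analysis: up- or down-signal fitted against DMSO.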

[17] = read-out: Tumor necrosis factor (Homo sapiens) (UniProt P01375); assay: BSK_LPS_TNFa: BioMAP Diversity Plus: LPS Assay for Tumour Necrosis Factor alpha (TNFa) Biomarker Activity (AID 2283085); details: primary human HUVEC with PBMC; actives raise or lower the signal
Procedure, shortened: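 Human umbilical vein endothelial cells co-cultured with PBMC were exposed to test chemical and TNFa measured by ELISA 24 h after dosing. Bidirectional curve fitting was done relative to DMSO as negative control and baseline.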

Chain of Tumor necrosis factor (Homo sapiens) (P01375 whole entry, looked up): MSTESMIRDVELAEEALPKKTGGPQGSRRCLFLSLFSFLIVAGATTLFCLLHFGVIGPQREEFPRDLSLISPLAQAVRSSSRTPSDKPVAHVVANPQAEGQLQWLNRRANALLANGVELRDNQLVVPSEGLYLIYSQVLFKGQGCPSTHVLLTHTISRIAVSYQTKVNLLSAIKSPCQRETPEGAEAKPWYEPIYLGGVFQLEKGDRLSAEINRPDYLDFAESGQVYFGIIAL
Chain of E-selectin (Homo sapiens) (P16581 whole entry, looked up): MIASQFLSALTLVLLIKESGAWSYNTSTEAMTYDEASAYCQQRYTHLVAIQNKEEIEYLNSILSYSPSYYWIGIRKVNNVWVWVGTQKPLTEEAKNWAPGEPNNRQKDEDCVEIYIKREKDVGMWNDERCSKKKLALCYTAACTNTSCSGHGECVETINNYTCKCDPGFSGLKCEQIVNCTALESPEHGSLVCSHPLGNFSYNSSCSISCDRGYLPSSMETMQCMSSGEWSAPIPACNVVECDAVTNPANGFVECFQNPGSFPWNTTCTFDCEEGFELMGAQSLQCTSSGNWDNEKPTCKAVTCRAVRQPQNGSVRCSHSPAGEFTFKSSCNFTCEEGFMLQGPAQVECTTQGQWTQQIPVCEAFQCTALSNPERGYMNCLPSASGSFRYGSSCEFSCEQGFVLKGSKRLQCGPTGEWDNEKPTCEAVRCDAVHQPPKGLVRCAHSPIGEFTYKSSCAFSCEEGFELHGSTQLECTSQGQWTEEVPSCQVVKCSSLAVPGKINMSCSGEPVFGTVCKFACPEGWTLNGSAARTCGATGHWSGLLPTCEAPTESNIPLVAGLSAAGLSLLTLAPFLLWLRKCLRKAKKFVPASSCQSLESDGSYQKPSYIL

SMILES: CCCSC(=O)N(CCC)CCC
- outcome [1]: inactive
- outcome [2]: inactive
- outcome [3]: inactive
- outcome [4]: inactive
- outcome [5]: inactive
- outcome [6]: inactive
- outcome [7]: inactive
- outcome [8]: inactive
- outcome (CD40, CD40 (gene 958)): inactive
- outcome [9]: inactive
- outcome [10]: inactive
- outcome [11]: inactive
- outcome [12]: inactive
- outcome [13]: inactive
- outcome [14]: inactive
- outcome [15]: inactive
- outcome [16]: inactive

SMILES: COc1cc(C=O)cc2c1[C@H](COC(N)=O)[C@]1(OC(C)=O)ON2C[C@H]2[C@@H]1N2C(C)=O
- AC50 [1]: 0.144 µM (active)
- AC50 [2]: 11.6 µM (active)
- AC50 [3]: 3.36 µM (active)
- AC50 [4]: 20 µM (active)
- AC50 [5]: 2.26 µM (active)
- AC50 [6]: 2.21 µM (active)
- AC50 [7]: 2.07 µM (active)
- AC50 [8]: 11.4 µM (active)
- AC50 (CD40, CD40 (gene 958)): 20 µM (active)
- AC50 [9]: 10.6 µM (active)
- AC50 [10]: 13.3 µM (active)
- AC50 [11]: 6.69 µM (active)
- AC50 [12]: 19.7 µM (active)
- AC50 [13]: 5.86 µM (active)
- outcome [14]: inactive
- AC50 [15]: 3.97 µM (active)
- AC50 [16]: 14.3 µM (active)
- outcome [17]: inactive

SMILES: ClC1=C(Cl)[C@]2(Cl)[C@H]3[C@H]([C@@H]4C=C[C@H]3C4)[C@@]1(Cl)C2(Cl)Cl
- AC50 [1]: 10.7 µM (active)
- AC50 [2]: 15.5 µM (active)
- AC50 [3]: 30.6 µM (active)
- AC50 [5]: 20 µM (active)
- AC50 [6]: 22.4 µM (active)
- AC50 [7]: 11.6 µM (active)
- AC50 [8]: 28.7 µM (active)
- AC50 (CD40, CD40 (gene 958)): 32.1 µM (active)
- AC50 [9]: 33.5 µM (active)
- AC50 [10]: 33.8 µM (active)
- AC50 [11]: 30.5 µM (active)
- AC50 [12]: 28.9 µM (active)
- AC50 [13]: 36.8 µM (active)
- outcome [14]: inactive
- AC50 [15]: 31.6 µM (active)
- AC50 [16]: 31.2 µM (active)

SMILES: C[C@]12C=CC3=C4CCC(=O)C=C4CC[C@H]3[C@@H]1CC[C@@H]2O
- AC50 [1]: 0.164 µM (active)
- outcome [2]: inactive
- outcome [3]: inactive
- outcome [4]: inactive
- outcome [5]: inactive
- outcome [6]: inactive
- outcome [7]: inactive
- outcome [8]: inactive
- AC50 (CD40, CD40 (gene 958)): 20 µM (active)
- AC50 [9]: 4.37 µM (active)
- outcome [10]: inactive
- outcome [11]: inactive
- outcome [12]: inactive
- outcome [13]: inactive
- AC50 [14]: 7.31 µM (active)
- AC50 [15]: 9.08 µM (active)
- outcome [16]: inactive
- outcome [17]: inactive

SMILES: COC(=O)Nc1nc2ccccc2[nH]1
- outcome [1]: inactive
- outcome [2]: inactive
- outcome [3]: inactive
- outcome [4]: inactive
- outcome [5]: inactive
- outcome [6]: inactive
- outcome [7]: inactive
- outcome [8]: inactive
- outcome (CD40, CD40 (gene 958)): inactive
- outcome [9]: inactive
- outcome [10]: inactive
- AC50 [11]: 10.5 µM (active)
- outcome [12]: inactive
- outcome [13]: inactive
- outcome [14]: inactive
- AC50 [15]: 7.04 µM (active)
- outcome [16]: inactive
- outcome [17]: inactive

SMILES: ClCCOCCCl
- outcome [1]: inactive
- outcome [2]: inactive
- outcome [3]: inactive
- outcome [4]: inactive
- outcome [5]: inactive
- outcome [6]: inactive
- outcome [7]: inactive
- outcome [8]: inactive
- outcome (CD40, CD40 (gene 958)): inactive
- outcome [9]: inactive
- outcome [10]: inactive
- outcome [11]: inactive
- outcome [12]: inactive
- outcome [13]: inactive
- outcome [14]: inactive
- outcome [15]: inactive
- outcome [16]: inactive

SMILES: Nc1ccc(Cc2ccc(N)cc2)cc1
- outcome [1]: inactive
- outcome [2]: inactive
- outcome [3]: inactive
- outcome [4]: inactive
- outcome [5]: inactive
- outcome [6]: inactive
- outcome [7]: inactive
- outcome [8]: inactive
- outcome (CD40, CD40 (gene 958)): inactive
- outcome [9]: inactive
- outcome [10]: inactive
- outcome [11]: inactive
- outcome [12]: inactive
- outcome [13]: inactive
- AC50 [14]: 8.34 µM (active)
- outcome [15]: inactive
- outcome [16]: inactive
- outcome [17]: inactive

SMILES: Cc1ccc(N=C=O)cc1N=C=O
- outcome [1]: inactive
- outcome [2]: inactive
- outcome [3]: inactive
- outcome [4]: inactive
- outcome [5]: inactive
- outcome [6]: inactive
- outcome [7]: inactive
- outcome [8]: inactive
- outcome (CD40, CD40 (gene 958)): inactive
- outcome [9]: inactive
- outcome [10]: inactive
- outcome [11]: inactive
- outcome [12]: inactive
- outcome [13]: inactive
- outcome [14]: inactive
- outcome [15]: inactive
- outcome [16]: inactive
- outcome [17]: inactive
